High-throughput results from PubChem.
Compounds with a hit are over-represented: about 7.4% of the library has one in this group of screens.
SMN2 splice up: SMN2 splice variant enhancement; HEK293 SMN2-luciferase splicing reporter, luminescence, 30-36 h; Potency, µM (series often up to 46.1 µM), usual class: activators; 2.8% of 210,000 active; also: nearly all actives have a fitted effect of over 55% in size
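HEK293 cells carry an SMN2 minigene-luciferase reporter in which exon 7 inclusion puts luciferase in frame. Cells were seeded at 2000 cells/well, attached for 10-12 hours, then exposed to compounds for 30-36 hours at 37C before ONE-Glo luminescence.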
ELG1 genotox: induces genotoxicity in HEK293T cells with luciferase-tagged ELG1. HEK293T ELG1-luciferase reporter, luminescence, 16 h. Potency, µM (highest dose often 46 µM), actives largely listed as activators. 1.3% of 330,000 active; also: nearly all actives have a fitted effect of over 60% in size
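Step 1: seed 2,000 HEK293T ELG1-luciferase cells per well. Step 2: add compound or DMSO, incubate 16 hr at 37 °C. Step 3: ONE-Glo, 30 min at room temperature, read luminescence.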
FLuc counter: firefly luciferase modulation, counter-screen for miR-21 project; 6.9% of 360,000 active; Potency, µM (titrated, usually from 57.5 µM), most hits filed as inhibitors; purified FLuc, Km substrates, luminescence inhibition; P08659; also: nearly all actives have a fitted effect of over 55% in size
Target sequence (P08659 whole entry, looked up): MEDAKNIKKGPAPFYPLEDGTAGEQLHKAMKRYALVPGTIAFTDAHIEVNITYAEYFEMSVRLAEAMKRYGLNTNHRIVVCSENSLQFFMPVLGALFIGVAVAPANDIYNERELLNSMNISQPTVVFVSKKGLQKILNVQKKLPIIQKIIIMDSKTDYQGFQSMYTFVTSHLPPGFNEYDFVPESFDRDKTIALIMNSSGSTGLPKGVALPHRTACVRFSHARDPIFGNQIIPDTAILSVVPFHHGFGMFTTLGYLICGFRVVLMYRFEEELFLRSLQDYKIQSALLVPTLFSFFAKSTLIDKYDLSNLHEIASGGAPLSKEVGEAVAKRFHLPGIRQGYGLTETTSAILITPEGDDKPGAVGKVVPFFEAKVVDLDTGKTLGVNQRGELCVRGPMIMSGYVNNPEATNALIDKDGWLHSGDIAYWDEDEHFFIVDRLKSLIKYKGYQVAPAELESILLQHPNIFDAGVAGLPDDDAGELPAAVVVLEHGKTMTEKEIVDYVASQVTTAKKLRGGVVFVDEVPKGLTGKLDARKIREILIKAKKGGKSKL
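Biochemical qHTS of compounds, final roughly 60 µM downward over six points, against 10 nM purified firefly luciferase using Km concentrations of substrates (10 uM D-luciferin, 10 uM ATP) in Tris acetate pH 7.5 buffer; luminescence output.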
Rab9 prom act: activators of Rab9 promoter. Huh7 Rab9 promoter-luciferase reporter, luminescence, 24 h. Potency, µM (doses to about 9.22 µM), hits mostly activators. 2.8% of 320,000 active. AID 485297; also: nearly all actives have a fitted effect of over 60% in size
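Cells were plated at 1500 per well in reduced-serum medium with 10% FBS and left 2 h. Compound in DMSO was then added for 24 h at 37 °C. Reporter signal was read by luminescence after 10 min with luciferase detection reagent.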
NPC1 promoter act: NPC1 promoter activation; Huh7 NPC1 promoter luciferase reporter, 24 h; Potency, µM (series often up to 9.22 µM), actives largely listed as activators; 2.4% of 320,000 active; AID 485313; also: nearly all actives have a fitted effect of over 60% in size
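Huh7 cells stably carrying NPC1 promoter–luciferase, plated in Opti-MEM with 10% FBS for 2 h, were exposed to compound in DMSO for 24 h at 37 °C; luciferase reagent was added for 10 min and luminescence read.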
Each line names hits and unclear results; the compound was inactive in the other large screens. Calls follow the shape of the dose curve; as a rule, active = well fitted curve in the direction sought with a large enough effect; inconclusive = small, poorly fitted or top-dose-only effect, or another doubt; inactive = no such curve, though single readings can be large; an effect the other way counts as inactive or inconclusive.

N#Cc1cnn(Cc2ccccc2)c1N	none
Cc1ccc(NC(=O)Cn2cnc3c2c(=O)n(C)c(=O)n3C)cc1C	none (no result: SMN2 splice up, ELG1 genotox, Rab9 prom act, NPC1 promoter act)
CCN(CC)S(=O)(=O)c1ccc(NC(=O)c2ccc3c(=O)n4c(nc3c2)CCCCC4)cc1	none (no result: ELG1 genotox, Rab9 prom act, NPC1 promoter act)
Cc1[nH]n(-c2ccccc2)c(=O)c1N=Nc1ccc2c(c1)OCCO2	SMN2 splice up 18µM, ELG1 genotox inconclusive, FLuc counter 6µM, Rab9 prom act 4µM, NPC1 promoter act inconclusive
Cc1oc2cc3oc(=O)c(CCC(=O)NCCc4ccccc4F)c(C)c3cc2c1C	SMN2 splice up inconclusive (no result: ELG1 genotox, Rab9 prom act, NPC1 promoter act)
CCOc1ccc(OCCC(=O)OCC(=O)Nc2ccc(C)c(S(=O)(=O)N3CCCCC3)c2)cc1	FLuc counter 10.7µM (no result: SMN2 splice up)
CCc1ccc(-c2cn3nc(CC)sc3n2)cc1	FLuc counter 0.6µM (no result: ELG1 genotox, Rab9 prom act, NPC1 promoter act)
CCC(=O)Nc1nc2ccc(S(C)(=O)=O)cc2s1	none
N#C/C(C(=O)N1CCOCC1)=C1\Nc2ccccc2S1	SMN2 splice up inconclusive, ELG1 genotox inconclusive, FLuc counter 16.9µM
Cc1ccc(-c2nnc(N)o2)cc1	FLuc counter inconclusive
CS(=O)(=O)c1ncc(Cl)c(C(=O)N2CCN(c3cccc(Cl)c3)CC2)n1	none (no result: ELG1 genotox, FLuc counter, Rab9 prom act, NPC1 promoter act)
COc1cccc(NC(=O)c2nnn(Cc3ccc(OC)c(Br)c3)c2N)c1	none (no result: ELG1 genotox, Rab9 prom act, NPC1 promoter act)
COc1cc(NC(=O)c2ccccc2Cl)ccc1NC(=O)c1cccs1	SMN2 splice up 22µM, ELG1 genotox inconclusive, FLuc counter 13µM, Rab9 prom act 2.8µM, NPC1 promoter act inconclusive
Nc1cccc(Oc2ccc3c(c2)C(=O)N(CC2CCCO2)C3=O)c1 (stereo unspecified)	FLuc counter 24µM, Rab9 prom act 1µM, NPC1 promoter act 1.6µM (no result: SMN2 splice up)
CCCCC/C=C\C\C=C/C=C/C=C/[C@@H](SC[C@H](N)C(=O)O)[C@@H](O)CCCC(=O)O	none (no result: ELG1 genotox, FLuc counter, Rab9 prom act, NPC1 promoter act)
CCc1ccccc1NC(=O)Cn1nnc(C(=O)NCc2ccco2)c1N	none (no result: ELG1 genotox, Rab9 prom act, NPC1 promoter act)
COc1ccc(C)cc1NC(=O)Cn1c(=O)n(Cc2nc(C)no2)c(=O)c2ccccc21	none (no result: SMN2 splice up, ELG1 genotox, Rab9 prom act, NPC1 promoter act)
CC1CCC/C(=C\Nc2ccccc2C(=O)O)C1=O (stereo unspecified)	FLuc counter 23.9µM
COC(=O)c1ccc(N2NC(=O)/C(=C/c3cc(OC)c(O)c(OC)c3)C2=O)cc1	FLuc counter 8.5µM (no result: SMN2 splice up)
Cc1cc(OCC(=O)Nc2cccc(S(=O)(=O)NC3=NCCCCC3)c2)ccc1Cl	FLuc counter 17µM
O=S(=O)(Cc1cc(-c2ccc(Cl)cc2)no1)c1ccccc1	SMN2 splice up 13µM, ELG1 genotox 9.2µM, FLuc counter inconclusive, Rab9 prom act 3.5µM, NPC1 promoter act inconclusive
COc1cccc(C(=O)Nc2cc(NC(=O)c3cccs3)ccc2C)c1	FLuc counter 12µM (no result: SMN2 splice up)
Cc1ccc(C)c(NC(=O)CSc2nc3c([nH]c4ccccc43)c(=O)n2-c2ccc(F)cc2)c1	none (no result: SMN2 splice up, ELG1 genotox, Rab9 prom act, NPC1 promoter act)
COc1ccc(Nc2nnc(SCC(=O)N3CC(=O)Nc4ccccc43)s2)cc1	FLuc counter 8.49µM (no result: SMN2 splice up)
CN(C)CC[C@@H](C(=O)C(C)(C)C)c1ccccn1	none (no result: ELG1 genotox, FLuc counter, Rab9 prom act, NPC1 promoter act)
Cc1ccc2nc(-c3ccc(N4C(=O)CC(N5CCCC(C)C5)C4=O)cc3)sc2c1 (stereo unspecified)	FLuc counter 15µM (no result: ELG1 genotox, Rab9 prom act, NPC1 promoter act)
CC(C)c1ccc(CNc2ccc([N+](=O)[O-])cn2)cc1	SMN2 splice up 15.8µM, ELG1 genotox inconclusive, FLuc counter 9.53µM, Rab9 prom act inconclusive, NPC1 promoter act inconclusive
CC(C)(C)c1ccc(CNc2ccc([N+](=O)[O-])cn2)cc1	SMN2 splice up inconclusive, ELG1 genotox inconclusive, FLuc counter 12µM, Rab9 prom act inconclusive
NS(=O)(=O)c1ccc(NCC2COc3ccccc3O2)c([N+](=O)[O-])c1 (stereo unspecified)	none
Cn1sc(NC(=O)c2cccc(Cl)c2)nc1=O	FLuc counter 19µM, NPC1 promoter act inconclusive
COc1ncc2nc(C)c(=O)n(CCC#N)c2n1	none (no result: ELG1 genotox, FLuc counter, Rab9 prom act, NPC1 promoter act)
Cc1ccc(OCc2nc(-c3ccc(C(=O)N4CCN(c5cc(Cl)ccc5C)CC4)cc3)oc2C)cc1	none (no result: ELG1 genotox, Rab9 prom act, NPC1 promoter act)
C/C(=N\O)c1ccc2c3ccccc3n(C)c2c1	ELG1 genotox inconclusive, FLuc counter 19µM, Rab9 prom act inconclusive, NPC1 promoter act inconclusive
Cn1sc(NC(=O)c2ccccc2Cl)nc1=O	SMN2 splice up inconclusive, FLuc counter 19µM
